Measured values reported in PubChem BioAssay AID2284084 (EPA ToxCast).
Active and inactive are the calls of the source. The calls were made as follows: active = hit-call score of the fitted dose curve at least 0.9, where 1 is the maximum; inactive = score below 0.9.

Each compound was assayed against human CK1alpha CK1 Kinase, CSNK1A1 (gene 1452) (UniProt P48729) (assay: ERF_TW_ENZ_hCSNK1A1: Eurofins (ERF) Enzymatic Radiometric [10 uM ATP] Assay for human CK1alpha CK1 Kinase).
Description: ERF_TW_ENZ_hCSNK1A1 is a biochemical, single-readout assay that uses extracted gene-proteins in a cell-free assay. Measurements were taken 0.5 hour after chemical dosing in a 96-well plate. See CK1alpha Human CK1 Kinase Enzymatic Radiometric Assay [10 uM ATP], Panlabs.ERF_TW_ENZ_hCSNK1A1 is an assay component calculated from the ERF_TW_ENZ_hCSNK1A1 assay. It is designed to measure enzyme activity using a type of enzyme reporter as detected by scintillation counting with radiometry technology.Data from the assay component ERF_TW_ENZ_hCSNK1A1 was analyzed at the assay endpoint, ERF_TW_ENZ_hCSNK1A1, in the positive analysis fitting direction relative to DMSO as the negative control and baseline of activity. Using a type of enzyme reporter, loss-of-signal activity can be used to understand changes in enzymatic activity as they relate to gene CSNK1A1. To generalize the intended target to other relatable targets, this assay endpoint is annotated to the kinase intended target family, where the subfamily is serine/threonine kinase.
CK1alpha (h) is incubated for 120 minutes at room temperature, with KRRRALS(p)VASLPGL (SP15) as substrate, and PP1 Analog II. 1NM-PP1 as control inhibitor. Test Sample Requirements: Compound should be supplied in 100%DMSO. We require a stock solution at a concentration of at least 50x higher than the Final Assay Concentration of your cpd. […]

human CK1alpha CK1 Kinase, CSNK1A1 (gene 1452), sequence (P48729 whole entry, looked up): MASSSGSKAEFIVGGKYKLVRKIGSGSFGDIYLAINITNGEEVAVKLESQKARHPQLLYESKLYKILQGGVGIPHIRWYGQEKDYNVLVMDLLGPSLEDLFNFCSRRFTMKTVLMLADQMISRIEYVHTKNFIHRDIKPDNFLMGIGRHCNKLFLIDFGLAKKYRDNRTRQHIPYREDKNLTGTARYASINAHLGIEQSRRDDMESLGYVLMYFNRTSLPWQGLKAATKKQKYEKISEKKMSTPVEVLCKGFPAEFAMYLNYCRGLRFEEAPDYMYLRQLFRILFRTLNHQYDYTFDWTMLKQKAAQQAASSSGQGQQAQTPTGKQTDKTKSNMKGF

Row | SMILES | AC50
1 | O=C(/C=C/c1ccc(O)cc1)CC(=O)/C=C/c1ccc(O)cc1 | 872 nM (active)
